# About 83,000 compounds went through this panel and 20% of them were active in at least one assay; those are over-represented in the sample as a whole.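 The test compound was applied at a single concentration to cells in 96-well plates for 48 hours, and percent growth was recorded.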 Calls of active or inactive are those of the source.
# Tested on: SK-MEL-5 melanoma
# Test: NCI-60 one-dose screen, 48 h (100 = growth as untreated, 0 = no growth, -100 = all killed)
# Settings: 10 µM unless noted
# Description: Growth inhibition of the SK-MEL-5 human tumor cell line is measured as a screen for anti-cancer activity. Cells are grown in 96 well plates and exposed to the test compound for 48 hours. Compounds are tested at a single concentration, which is 10^-5 M for most compounds. The reported endpoint is percent growth (GI% or GIPRCNT), where numbers from 0 - 100% represent growth inhibition, and numbers from -100% - 0 represent cell death. For example, a value of 40 represents 60% growth inhibition. A value of 0 means no net growth occurred over the course of the experiment. A value of -40 indicates 40% of cells at the beginning of the experiment died by the end of the experiment. A value of -100 means all cells are dead at the end of the experiment.
# NCI-60 Human Tumor Cell Lines Screen was performed using the standard one-dose NCI protocol, which is described in more detail at https://dtp.cancer.gov/discovery_development/nci-60/default.htm.
# Compounds with GIPRCNT values below 10 were considered active. Activity score was based on GIPRCNT using the following formula: […]
# Score is 0 for GIPRCNT values of 100 or above, 50 for GIPRCNT values of 0, and 100 for GIPRCNT values of -100.
row,SMILES,growth
1,O=C1Nc2ccccc2/C1=C/c1cn(C(=O)c2c(Cl)cccc2Cl)c2ccccc12,63.1% (inactive)
2,CCN1C(=O)N(CC)C2Nn3c(s/c(=C\c4ccc(Cl)cc4Cl)c3=O)=NC21 (stereo not given),24.5% (inactive)
3,Cc1cc(C)c(-c2c(C)cc(C)cc2CBr)c(CBr)c1,77.6% (inactive)
4,COc1cc2c(cc1-c1c(C)noc1C)ncc1nc(C3CCCCC3)n(C3CCC(OC(F)F)CC3)c12 (stereo not given),9.79% (active)
5,CCN1C(=O)N(CC)C2Nn3c(s/c(=C4\C(=O)N(C)c5ccccc54)c3=O)=NC21 (stereo not given),36.4% (inactive)
6,c1ccc(-c2nc([P+](c3ccccc3)(c3ccccc3)c3ccccc3)c(N3CCOCC3)o2)cc1,-93.1% (active)
7,O=Cc1ccc(O)c2ncccc12,44% (inactive)
8,CC/C=C\C/C=C\C[C@H](O)C/C=C1/C(=O)C=C[C@@H]1C/C=C\CCCC(=O)O,20.7% (inactive)
9,Cc1cccc(Cc2cnc(NC(=O)c3ccc4nnsc4c3)s2)c1,97.3% (inactive)
10,CCOC(CN=Cc1cc(C)c2[nH]c3ccccc3c2c1C)OCC,105% (inactive)
11,COc1ccc(C2=NN(C(=O)c3cc(OC)c(OC)c(OC)c3)C(c3ccc(Cl)cc3)C2)cc1OC (stereo not given),9.51% (active)
12,COc1ccc(N=C(c2ccccc2)C2C(=O)c3ccccc3C2=O)cc1,71.4% (inactive)
13,NC(N)=Nc1nc2ccccc2n2c1nc1ccccc12,58.6% (inactive)
14,COc1cc(CCC[P+](c2ccccc2)(c2ccccc2)c2ccccc2)cc2c1OCO2,-41.2% (active)
15,N#Cc1c2c(nn(-c3ccccc3)c1=O)C(O)=C([N+](=O)[O-])C(c1ccccc1)C2 (stereo not given),92.9% (inactive)
16,O=C(CCCCCCN1CC(=O)N2[C@@H](c3ccccc3Cl)c3[nH]c4ccccc4c3C[C@H]2C1=O)NO,46.9% (inactive)
17,COc1ccc(C2c3ccc4ccccc4c3Oc3nc(C)[nH]c(=O)c32)cc1 (stereo not given),101% (inactive)
18,N[C@@H](CCCCNCC(=O)O)C(=O)O,101% (inactive)
19,Clc1cccc(Cl)c1/C=C/c1cc(/C=C/c2c(Cl)cccc2Cl)[nH]n1,22.9% (inactive)
20,O=C(O)c1ccc2c(c1)CCC2,108% (inactive)

row,SMILES,growth
1,O=c1ccn2nc3ccccc3c2[nH]1,96% (inactive)
2,C=C1C(=O)O[C@H]2[C@H]1CC/C(COC(=O)C(=O)c1c[nH]c3ccc(OC)cc13)=C\CC[C@@]1(C)O[C@@H]21,-96.6% (active)
3,CCOC(=O)c1c2c(n3ccc(NC(=O)OC(C)(C)C)cc13)C(=O)c1ncccc1C2=O,-96% (active)
4,O=C(CCc1nnc(CN(c2ccccc2)c2ccccc2)o1)c1nc2ccccc2[nH]1,99.4% (inactive)
5,Cc1ccc2nc3ccccc3c(NCc3ccccc3)c2c1,58.8% (inactive)
6,CCc1ccccc1-n1c(N)c(C#N)c(-c2ccc(N(C)C)cc2)c(C#N)c1=O,86.5% (inactive)
7,COc1ccc(-c2csc(C3=C(O)CN(CCCN4CCCC4=O)C3=N)n2)cc1OC,89.2% (inactive)
8,N#Cc1c(-c2ccccn2)[nH]c(=S)[nH]c1=O,106% (inactive)
9,COc1cc(N=Nc2ccc(N)cc2)c(OC)cc1N=Nc1ccccc1.[Cl][Zn][Cl],102% (inactive)
10,Cn1ccc2c(c1=O)C(=O)c1nccc3c1c-2nc1ccccc13,95% (inactive)
11,CC1SC(c2ccc(OCc3ccccc3)cc2)N(NC(=O)C(O)(c2ccccc2)c2ccccc2)C1=O (stereo not given),94.9% (inactive)
12,CN(Cc1cnc2nc(N)nc(N)c2n1)c1ccc(C(=O)N[C@@H](CCc2nn[nH]n2)c2nn[nH]n2)cc1,41.2% (inactive)
13,CC(C)Sc1nc(NNC(N)=S)c(C#N)c(-c2ccc(F)cc2)n1,93.3% (inactive)
14,C[n+]1cc2cc(C(N)=O)[nH]c3c(=N)c(Cl)c(N)c1c23,79.2% (inactive)
15,Fc1ccc(CNc2c3ccccc3nc3ccccc23)cc1F,66.2% (inactive)
16,Nc1n[nH]c(-c2cc(Cl)ccc2O)c1-c1ccccc1,92.2% (inactive)
17,CC1O[C@@H](OC2[C@H](OC(=O)/C=C/c3ccc(O)c(O)c3)C(COC3O[C@H](C)C(O)C(O)[C@@H]3O)O[C@@H](OCCc3ccc(O)c(O)c3)[C@H]2O)[C@@H](O)C(O)[C@H]1O (stereo not given in full),103% (inactive)
18,CCN(CC)S(=O)(=O)c1cccc(-c2ccc3c(NC(=O)C4CC4)n[nH]c3c2)c1,-37.2% [6.25 µM] (active)
19,COC(=O)[C@]12CC[C@@H](C)[C@H](C)[C@@H]1C1=CC[C@@H]3[C@@]4(C)C(C=O)=C[C@@](C)(COC(=O)/C=C/c5ccccc5)[C@@H]4[C@H](O)C[C@@]3(C)[C@]1(C)CC2,-64.4% (active)
20,O=C(Nc1ccc(Cl)cc1)Nc1ccc(Cl)c(C(F)(F)F)c1,-13.3% (active)
